Where “and” joins values, the source holds several entries; their conditions need not be identical. Identical values can stand only once. The panel holds about 83,000 compounds, 20% with a hit somewhere; the sample as a whole holds those more often.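 Values shown are percent growth following 48 h exposure of cells in 96-well plates to a single concentration of compound; below 10 was considered active.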 Calls of active or inactive are those of the source.
Tests used:
Experiment in all cases: NCI-60 one-dose screen, 48 h (100 = growth as untreated, 0 = no growth, -100 = all killed)
Conditions in all cases: 10 µM unless noted
NCI-H23 lung = test system: NCI-H23 lung
NCI-H226 lung = test system: NCI-H226 lung
NCI-H322M lung = test system: NCI-H322M lung
HOP-62 NSCLC = test system: HOP-62 NSCLC
NCI-H460 lung = test system: NCI-H460 lung
NCI-H522 lung = test system: NCI-H522 lung
A549/ATCC NSCLC = test system: A549/ATCC NSCLC
786-0 renal = test system: 786-0 renal
COLO 205 colon = test system: COLO 205 colon
DU-145 prostate = test system: DU-145 prostate
K-562 leukemia = test system: K-562 leukemia
MALME-3M melanoma = test system: MALME-3M melanoma
MDA-MB-231 breast = test system: MDA-MB-231 breast
RXF 393 renal = test system: RXF 393 renal
SF-268 CNS = test system: SF-268 CNS
SF-295 CNS = test system: SF-295 CNS
SF-539 CNS = test system: SF-539 CNS
UACC-257 melanoma = test system: UACC-257 melanoma
M14 melanoma = test system: M14 melanoma
HOP-92 NSCLC = test system: HOP-92 NSCLC

Row | Structure (SMILES) | growth (NCI-H23 lung) | growth (NCI-H226 lung) | growth (NCI-H322M lung) | growth (HOP-62 NSCLC) | growth (NCI-H460 lung) | growth (NCI-H522 lung) | growth (A549/ATCC NSCLC) | growth (786-0 renal) | growth (COLO 205 colon) | growth (DU-145 prostate) | growth (K-562 leukemia) | growth (MALME-3M melanoma) | growth (MDA-MB-231 breast) | growth (RXF 393 renal) | growth (SF-268 CNS) | growth (SF-295 CNS) | growth (SF-539 CNS) | growth (UACC-257 melanoma) | growth (M14 melanoma) | growth (HOP-92 NSCLC)
1 | Cc1nn(-c2ccccc2)nc1C(=O)Nc1ccccc1C(=O)NCC1CC1 | 102% (inactive) and 77.6% (inactive) | 98.1% (inactive) and 45.7% (inactive) | 111% (inactive) and 76.7% (inactive) | 96.7% (inactive) and 46.1% (inactive) | 94.3% (inactive) and 26.8% (inactive) | 91.9% (inactive) | 67.8% (inactive) and 38.7% (inactive) | 110% (inactive) and 35.1% (inactive) | 95.3% (inactive) and 52.8% (inactive) | 109% (inactive) and 62.6% (inactive) | 91.4% (inactive) and 44.3% (inactive) | 135% (inactive) and 97% (inactive) | 79.8% (inactive) and 23.6% (inactive) | 105% (inactive) and 77.4% (inactive) | 123% (inactive) and 91% (inactive) | 114% (inactive) and 59.5% (inactive) | 88.8% (inactive) and 30.9% (inactive) | 111% (inactive) | 105% (inactive) and 81.8% (inactive) | 
2 | COc1cc2c(c(OC)c1OC)-c1ccc(OC)c(=O)cc1[C@@H](NC(C)=O)CC2 | 24.4% (inactive) and 29.4% (inactive) and 12.6% (inactive) | 33.9% (inactive) and 13.1% (inactive) and 31% (inactive) | 47.7% (inactive) and 32.9% (inactive) and 36.1% (inactive) |  | 4.46% (active) and 1.09% (active) and 2.92% (active) | 15.4% (inactive) and -6.78% (active) and -64.2% (active) | 12.3% (inactive) and 44.9% (inactive) | 17.5% (inactive) and 9.25% (active) and 15.4% (inactive) | -36.4% (active) and 3.13% (active) and -47.6% (active) | -26.3% (active) and 0.564% (active) and -28.6% (active) | 9.04% (active) and 10.4% (inactive) and -25.7% (active) | 45.1% (inactive) and 43.1% (inactive) and 39% (inactive) | 16.3% (inactive) and -21.5% (active) and -9.65% (active) | 34% (inactive) and 33.7% (inactive) and 15.3% (inactive) | 33.5% (inactive) and 27.5% (inactive) and 35.1% (inactive) | 2.25% (active) and 12.5% (inactive) and 7.89% (active) | -9.65% (active) and -24.7% (active) and -10.6% (active) | 76.9% (inactive) and 66.3% (inactive) and 24.9% (inactive) | 2.32% (active) and -7.49% (active) and 1.7% (active) | 
3 | c1ccc2cc(C[n+]3ccn(Cc4ccc5ccccc5n4)c3)ccc2c1 | -4.2% (active) and 29.2% (inactive) | 19.6% (inactive) and 46.4% (inactive) |  | 1.85% (active) and 44.3% (inactive) | 11.1% (inactive) and 35.8% (inactive) | -27.4% (active) and 6.58% (active) | 37.3% (inactive) and 59.3% (inactive) | 30.9% (inactive) and 76.1% (inactive) | -38.3% (active) and -35.3% (active) | 21.9% (inactive) and 64.5% (inactive) | 14.5% (inactive) and 21.2% (inactive) | -27.2% (active) and 22.9% (inactive) | -2.02% (active) and 23.4% (inactive) | 23.5% (inactive) and 45.4% (inactive) | 11.9% (inactive) and 41.2% (inactive) | 19.7% (inactive) and 60% (inactive) | 13.8% (inactive) and 29.3% (inactive) | -25.3% (active) and -8.7% (active) | 9.07% (active) and 35.4% (inactive) | -20.1% (active) and -5.22% (active)
4 | O=C1OC2(c3ccccc31)c1ccc(O)c(O)c1Oc1c2ccc(O)c1O | 105% (inactive) and 102% (inactive) | 90.5% (inactive) and 121% (inactive) |  | 114% (inactive) and 101% (inactive) | 114% (inactive) and 109% (inactive) | 89.8% (inactive) and 84.1% (inactive) | 105% (inactive) | 109% (inactive) and 117% (inactive) | 115% (inactive) and 117% (inactive) | 116% (inactive) and 119% (inactive) | 115% (inactive) and 92.6% (inactive) | 126% (inactive) and 114% (inactive) | 110% (inactive) and 108% (inactive) | 102% (inactive) and 120% (inactive) | 108% (inactive) and 114% (inactive) | 110% (inactive) and 130% (inactive) | 108% (inactive) and 125% (inactive) | 106% (inactive) | 113% (inactive) | 61.9% (inactive) and 120% (inactive)
5 | CC(=O)Nc1cccc2c1CCCC2 | 98% (inactive) and 96.3% (inactive) | 98.9% (inactive) and 98.7% (inactive) |  | 91.8% (inactive) and 84% (inactive) | 101% (inactive) and 111% (inactive) | 68.7% (inactive) and 75.3% (inactive) | 63.6% (inactive) and 88.1% (inactive) | 95.8% (inactive) and 96.6% (inactive) | 109% (inactive) and 101% (inactive) | 107% (inactive) and 101% (inactive) | 109% (inactive) and 110% (inactive) | 103% (inactive) and 95.5% (inactive) | 115% (inactive) and 110% (inactive) | 101% (inactive) | 95.6% (inactive) and 103% (inactive) | 94.9% (inactive) and 100% (inactive) | 107% (inactive) and 97.8% (inactive) | 67.1% (inactive) and 102% (inactive) | 94.5% (inactive) and 101% (inactive) | 96.5% (inactive) and 80.8% (inactive)
6 | Cc1ccc(NCSc2ccc(Cl)cc2)cc1 | 80.7% (inactive) and 93.2% (inactive) | 63.5% (inactive) and 103% (inactive) | 94.8% (inactive) and 94.6% (inactive) |  | 82.7% (inactive) and 93.8% (inactive) |  |  | 39.1% (inactive) and 53.7% (inactive) | 81.6% (inactive) and 93.1% (inactive) | 93.2% (inactive) and 95.4% (inactive) | 74.1% (inactive) and 80.2% (inactive) | 115% (inactive) and 92.6% (inactive) | 58.7% (inactive) and 59.7% (inactive) | 100% (inactive) and 111% (inactive) | 63.9% (inactive) and 57.2% (inactive) | 85.8% (inactive) | 65% (inactive) and 69.6% (inactive) | 70.7% (inactive) and 86.5% (inactive) | 76% (inactive) and 89% (inactive) | 63% (inactive)
7 | CCOC(=O)C(CNc1ccccc1)C(=O)OCC | 100% (inactive) | 95.2% (inactive) | 105% (inactive) |  | 103% (inactive) |  |  | 100% (inactive) | 106% (inactive) | 109% (inactive) | 100% (inactive) | 115% (inactive) | 103% (inactive) | 98.4% (inactive) | 100% (inactive) | 101% (inactive) | 101% (inactive) |  | 109% (inactive) | 85.6% (inactive)
8 | Cc1ccc(S(=O)(=O)Nc2nc3ccccc3nc2Nc2ccc3nsnc3c2)cc1 | 48.7% (inactive) and 37.8% (inactive) | 72.9% (inactive) and 72.7% (inactive) | 58.5% (inactive) and 50.6% (inactive) |  | 32.1% (inactive) and 29.2% (inactive) | 34.8% (inactive) and 23.3% (inactive) | 31% (inactive) and 38.4% (inactive) | 46.9% (inactive) and 45.1% (inactive) | 44.5% (inactive) and 76% (inactive) | 71.2% (inactive) and 62.5% (inactive) | 32.8% (inactive) and 35.3% (inactive) | 33.3% (inactive) and 9.84% (active) | 73.7% (inactive) and 68.8% (inactive) | 80.3% (inactive) and 87.8% (inactive) | 52.2% (inactive) and 54.5% (inactive) | 25.2% (inactive) and 26.7% (inactive) | 63.9% (inactive) and 60.8% (inactive) | 27% (inactive) and 54.4% (inactive) | 48% (inactive) and 49.6% (inactive) | 6.25% (active)
